Shown are actives, neighbours in structure and some others; about 19% of the full set was active somewhere.
HT1080-NT tox – qHTS for induction of synthetic lethality in tumor cells producing 2HG: qHTS for the HT-1080-NT fibrosarcoma cell line | HT-1080-NT fibrosarcoma viability, CellTiter-Glo ATP luminescence, 48 h | Potency, µM (series often up to 46.1 µM), for inactives: at the highest dose activity, negative = less viability, usual class: cytotoxic | hit rate 1.6% among 360,000 | AID 686970, 2013;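 also: NT is the 2HG producing partner of a matched IDH1 knockdown line; potency is read from the fitted curve at half-maximal effect; 0% = DMSO-treated cells and -100% = media-only wells without cells; nearly all actives have a fitted effect of over 55% in size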
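750 cells/well, RPMI + 5% FBS; 2 h settle, compound pin-transfer, 48 h at 37 degrees C. CellTiter-Glo 10 min RT, luminescence. Normalized to DMSO and media-only wells.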
IL1B secr inh – qHTS for Inhibitors of Inflammasome Signaling: IL-1-beta AlphaLISA Primary Screen; THP-1 LPS/ATP IL-1B secretion, AlphaLISA, 16 h; stronger effect = lower value; activity change, % at 57.5 µM; hit rate 4.7% among 360,000; in the data active = activity change below about -50%; inconclusive = mostly about -30% to -49%
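THP-1 cells pretreated 1 hr with compounds (up to 57.5 uM final), then stimulated with LPS (250 ng/mL final) plus ATP (1.25 mM final); secreted IL-1B measured by AlphaLISA after 16 hr, decreased signal indicating inhibition.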
TDP1 cell noCPT – qHTS for Inhibitors of human tyrosyl-DNA phosphodiesterase 1 (TDP1): qHTS in cells in absence of CPT. Potency, µM (highest dose often 46.2 µM), for the others: at the highest dose activity change, negative = growth inhibition, hits mostly inhibitors. DT40 Tdp1-/- hTDP1 cells, no CPT, ATP luminescence, 48 h. hit rate 15% among 420,000. AID 686978, 2013; also: potency is read from the fitted curve at half-maximal effect; nearly all actives have a fitted effect of over 55% in size
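Camptothecin absent (DMSO only). Human TDP1-complemented DT40 knockout cells, 400 cells/well, 37 °C for minimum 48 hr; ATP measured via CellTiter-Glo, 30 min dark incubation, luminescence.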
HT1080 IDH1KD tx – qHTS for induction of synthetic lethality in tumor cells producing 2HG: qHTS for the HT-1080-IDH1KD cell line; hit rate 2% among 360,000; Potency, µM (doses to about 46.1 µM), for inactives: at the highest dose activity, negative = toxicity, actives largely listed as cytotoxic; HT-1080 IDH1 knockdown viability, ATP luminescence, 48 h;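 also: potency is read from the fitted curve at half-maximal effect; 0% = DMSO wells and -100% = cell-free medium wells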
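HT-1080-IDH1KD cells (IDH1 knocked down), 750/well in RPMI with 5% FBS, treated with compound 48 h at 37 degrees C. Viability by CellTiter-Glo luminescence, normalised to DMSO and no-cell wells; concentration-response curves classed.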
ELG1 repair inh – qHTS screen for small molecules that inhibit ELG1-dependent DNA repair in human embryonic kidney (HEK293T) cells expressing luciferase-tagged ELG1 | HEK293T ELG1-luciferase reporter, luminescence, 16 h; DNA damage induced by 5-fluorouridine | Potency, µM (highest dose often 46.1 µM), without a hit: at the highest dose activity change, negative = inhibition, most hits filed as inhibitors | hit rate 2.3% among 330,000; also: potency is read from the fitted curve at half-maximal effect; nearly all actives have a fitted effect of over 55% in size
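Overnight (16 hr) co-exposure of 2,000 cells/well to 5-fluorouridine and compound at 37 °C preceded detection. Luciferase was quantified via ONE-Glo luminescence; loss of signal denotes inhibition.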
DT40 TDP1 CPT – qHTS for Inhibitors of human tyrosyl-DNA phosphodiesterase 1 (TDP1): qHTS in cells in presence of CPT; chicken DT40 Tdp1-/-;hTDP1 cells + 20 nM CPT, ATP luminescence, 48 h; Potency, µM (top dose mostly 46.2 µM), without a hit: at the highest dose activity change, negative = growth inhibition, usual class: inhibitors; hit rate 12% among 420,000; also: potency is read from the fitted curve at half-maximal effect; nearly all actives have a fitted effect of over 55% in size
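Chicken DT40 Tdp1-/- cells complemented with human TDP1, 400 cells/well, exposed to compounds plus 20 nM camptothecin for at least 48 h at 37 C; viability read as ATP content by CellTiter-Glo luminescence.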
Active calls of the source: *; ! = not confirmed by another sample. Unless noted, calls follow the shape of the dose curve; as a rule, active = well fitted curve in the direction sought with a large enough effect; inconclusive = small, poorly fitted or top-dose-only effect, or another doubt; inactive = no such curve, though single readings can be large; an effect the other way counts as inactive or inconclusive. Unless noted, % is scaled to controls: 0 for no effect and ±100 for the full control effect.

For CCOc1ccc(CCNC(=O)Cn2nc(C)c3c(C)n(-c4ccccc4)nc3c2=O)cc1OCC the results were HT1080-NT tox -9.8%, IL1B secr inh -1.8, TDP1 cell noCPT inconclusive, HT1080 IDH1KD tx 5.3%, ELG1 repair inh -9.2% and DT40 TDP1 CPT inconclusive.
`COc1cc(OC)cc(C(=O)N2CCN(c3ccccc3F)CC2)c1` gave HT1080-NT tox -23.6%, IL1B secr inh 29.1, TDP1 cell noCPT inconclusive, HT1080 IDH1KD tx -19.2%, ELG1 repair inh inconclusive and DT40 TDP1 CPT -9.2%.
CN(C)/C=C/C(=O)c1ccc(C(F)(F)F)cc1F was read as HT1080-NT tox 13.0%, IL1B secr inh -12.1, TDP1 cell noCPT 2.6%, HT1080 IDH1KD tx 5.2%, ELG1 repair inh inconclusive and DT40 TDP1 CPT -3.9%.
CCC(C)NC(=O)C(=O)Nc1c2c(nn1-c1ccccc1)CS(=O)(=O)C2 (centres undefined) was read as TDP1 cell noCPT -6.0% and DT40 TDP1 CPT -11.0%.
Screening CCOC(=O)COc1ccc(C)cc1C(=O)c1ccn2nc(-c3ccc(F)cc3)cc2n1 returned TDP1 cell noCPT 20.6µM* and DT40 TDP1 CPT 16.4µM*.
O=C(Nc1ccc2nc(-c3ccco3)c(-c3ccco3)nc2c1)N1CCN(c2ccccn2)CC1 was read as HT1080-NT tox 1.4%, IL1B secr inh -57.1*, TDP1 cell noCPT 11.6µM*, HT1080 IDH1KD tx -18.9%, ELG1 repair inh 11.6µM* and DT40 TDP1 CPT 13µM*.
For CC1=C(\C=C/C(C)=C/C=C\C(C)=C\C(=O)O)C(C)(C)CCC1 the results were TDP1 cell noCPT 11.6µM*! and DT40 TDP1 CPT 14.6µM*!.
Screening CC(=O)c1ccc(NC(=O)Cn2nc(C(F)(F)F)c3c2CCC3)cc1 returned TDP1 cell noCPT -24.0% and DT40 TDP1 CPT -17.4%.
Screening COc1cc2ccccc2cc1C(=O)OCC(=O)c1c(N)n(C)c(=O)n(C)c1=O returned HT1080-NT tox 3.5%, IL1B secr inh -14.2, TDP1 cell noCPT inconclusive, HT1080 IDH1KD tx 0.2%, ELG1 repair inh 3.0% and DT40 TDP1 CPT -4.4%.
CC(CCc1ccccc1)NC(=O)Cn1ncc2c3ccccc3n(Cc3ccccc3F)c2c1=O (centres undefined) was read as TDP1 cell noCPT 8.2µM* and DT40 TDP1 CPT 8.2µM*.
For COc1cccc(NC(=O)C2CCCN(c3ncnc4onc(-c5ccc(F)cc5)c34)C2)c1 (centres undefined) the results were TDP1 cell noCPT 16.4µM* and DT40 TDP1 CPT inconclusive.
Screening O=C(CCc1c[nH]c2ccccc12)N[C@@H](Cc1c[nH]c2ccc(O)cc12)C(=O)O returned HT1080-NT tox 20.2%, IL1B secr inh -0.9, TDP1 cell noCPT 0.9%, HT1080 IDH1KD tx 8.9%, ELG1 repair inh 3.0% and DT40 TDP1 CPT -5.4%.
`Cc1ccc(NC(=O)c2nc[nH]c2C(=O)NCCCCCNC(=O)OC(C)(C)C)cc1` gave HT1080-NT tox inconclusive, IL1B secr inh -61.7*, TDP1 cell noCPT 16.4µM*, HT1080 IDH1KD tx -28.4%, ELG1 repair inh 23.1µM* and DT40 TDP1 CPT inconclusive.
For CCCCCCCCN1C(=O)[C@H](CC(=O)NCC2CCCCC2)C[C@@]2(C(=O)OC)CC(C)(C)CC=C12 the results were HT1080-NT tox -15.6%, IL1B secr inh -5.9, TDP1 cell noCPT 13µM*, HT1080 IDH1KD tx 0.4% and DT40 TDP1 CPT inconclusive.
For O=C(NCc1ccccc1)C12CN(Cc3ccccc3)CC1C(c1cccc([N+](=O)[O-])c1)=NO2 (centres undefined) the results were HT1080-NT tox -7.4%, IL1B secr inh inconclusive, TDP1 cell noCPT 23.1µM*, HT1080 IDH1KD tx -0.3%, ELG1 repair inh inconclusive and DT40 TDP1 CPT inconclusive.
CN1CCN(NC(=O)c2cc(Br)ccc2Cl)CC1 was read as HT1080-NT tox inconclusive, IL1B secr inh -11.5, TDP1 cell noCPT -4.7%, HT1080 IDH1KD tx 10.2%, ELG1 repair inh 10.9% and DT40 TDP1 CPT -14.2%.
